# Data published in PubChem BioAssay AID2685 (National Center for Advancing Translational Sciences (NCATS), 2010).
# In all, about 320,000 compounds went through this assay and about 2,100 (0.66%) were called active. About 53% were inconclusive and are not listed. Calls follow the shape of the dose curve; as a rule, active = well fitted inhibition curve with a large enough effect in the signal ratio, with a control signal flat (not every such curve was filed as active); inconclusive = small, poorly fitted or top-dose-only effect, or effect the other way, or a change in a side signal; inactive = flat fitted curve, though single readings scatter; the % refers to the signal ratio. What follows is part of a selection rich in actives, with near analogues and random picks from the rest.
# Assay: qHTS Assay for Lipid Storage Modulators in Drosophila S3 Cells;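 as to cell number change: cells counted by Cell Tracker Red CMTPX staining in the red channel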; as to lipid storage change, negative = inhibition: % is scaled to controls: 0 for no effect and ±100 for the full control effect
# Conditions: BODIPY lipid droplet fluorescence, 18-24 h, cells fed with added oleic acid; cell number change: measured here: cell count max response; series mostly up to 46.1 µM; lipid storage change, negative = inhibition: at the top concentration
# In short: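 Laser-scanning cytometry quantifies lipid droplet accumulation (500–530 nm total intensity; droplet/cell object ratio) in oleic acid-fed (400 uM added) Drosophila S3 cells treated with a concentration series. 20 uM Triacsin C defined 100% inhibition.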
# Potency is read from the fitted curve at half-maximal effect.
SMILES,"lipid storage change, negative = inhibition",cell number change [%],outcome,Potency
CCOc1ccc(NC(=S)NC(=O)C2CCCC2)cc1,-6.34% (inactive),–,–,–
CN(C)S(=O)(=O)c1ccc(N2CCCC2)c(C(=O)Nc2ccccc2F)c1,14.2% (inactive),25.2,–,–
O=C(O)/C=C/C(=O)NCc1ccccn1,-9.56% (inactive),-7.29,–,–
O=C(NCCNC(=O)c1ccccc1O)c1ccccc1O,–,-28.8,–,9.2 µM (active)
CC1(C)CC(NC(=S)Nc2ccc([N+](=O)[O-])cc2)CC(C)(C)N1,-0.0033% (inactive),15.8,–,–
COc1ccc(NC(=O)CSCC(=O)N=c2sccn2C)cc1,–,23.3,inactive,–
Cn1c(CC(=O)Nc2cccc(Cl)c2Cl)nnc1SCC(=O)NC1=NCCS1,19% (inactive),10.7,–,–
COCCCNC(=O)Cc1c(C)c2cc3c(cc2oc1=O)OC(C)(C)CC3,–,-2.78,inactive,–
COc1cccc(NC(=O)C2C3C=CC4(O3)C2C(=O)N(CCN2CCCCC2)C4C(=O)NC2CCCCC2C)c1 (stereo not given),–,14.4,–,5.8 µM (active)
CCCC(C(=O)NCCC(C)C)N(Cc1ccc(OC)cc1)C(=O)c1snc(C(N)=O)c1N (stereo not given),-29.9% (inactive),-7.72,–,–
CCc1c(C)sc(NC(=S)NC(C)C2CCCO2)c1C(=O)OC (stereo not given),-1.69% (inactive),8,–,–
CCC(=O)Nc1nn(C)c2nc3c(C)cccc3cc12,1.08% (inactive),-9.14,–,–
Cc1c(C(=O)N(Cc2ccc(F)cc2)C2CCS(=O)(=O)C2)oc2ccccc12 (stereo not given),3.69% (inactive),3.58,–,–
CCN(C(=O)CSc1nc2ccc(OC)cc2[nH]1)C1CCS(=O)(=O)C1 (stereo not given),23% (inactive),–,–,–
CCN(CC)c1ccc(/C=N/NC(=S)NCc2ccccc2)c(O)c1,–,-19.6,–,11.6 µM (active)
CCOc1ccc(S(=O)(=O)Nc2nc3ccccc3nc2-n2ccc(=NC(=O)c3ccccc3C)cc2)cc1,–,-0.599,inactive,–
Cc1ccc(S(=O)(=O)C2(C(=O)N3CCN(c4ccccc4F)CC3)CC2)cc1,–,-5.26,–,0.731 µM (active)
Cc1ccc(S(=O)(=O)N(C)c2nc3ccccc3[nH]c2=S)cc1,-4.12% (inactive),4.96,–,–
OCCNc1ncnc2c1sc1nc(N3CCOCC3)c3c(c12)CCC3,24.5% (inactive),0.136,–,–
CCC1Oc2ccccc2N(CC(=O)NC2CCCCC2C)C1=O (stereo not given),–,-4.58,–,29.1 µM (active)
COc1ccc2c(c1)c(CC(=O)O)c(C)n2C(=O)c1ccc(Cl)cc1,-2.62% (inactive),3.94,–,–
O=C(N[C@@H](CO)C(=O)NCc1ccccc1)c1ccc(C(F)(F)F)cc1,5.11% (inactive),23.3,–,–
COc1cc(C(c2c(C)[nH][nH]c2=O)c2c(C)[nH][nH]c2=O)ccc1OS(=O)(=O)c1ccccc1,16.7% (inactive),-3.94,–,–
O=C(CSc1ccc(F)cc1)N1CCOCC1,-1.33% (inactive),7.13,–,–

SMILES,"lipid storage change, negative = inhibition",cell number change [%],outcome,Potency
c1coc(C2Nc3cccc4cccc(c34)N2)c1,–,-0.664,inactive,–
COc1cc(/C=N/NC(=O)c2ccc3nc[nH]c3c2)ccc1O,4.27% (inactive),8.7,–,–
Cc1ccc(S(=O)(=O)CC(=O)N2CCCC2)cc1,0.497% (inactive),-4.5,–,–
COc1ccc(S(=O)(=O)N2CCCCC2)cc1NC(=O)CSc1nccn1C,-17.8% (inactive),-6.22,–,–
O=C(CNC(=O)COc1ccccc1)NCc1ccccc1F,-0.841% (inactive),0.16,–,–
Cc1ccc(CNC(=O)/C=C/C(=O)O)cc1,-3.52% (inactive),15,–,–
O=C(Nc1ccc(S(=O)(=O)Nc2ncccn2)cc1)C1=COCCO1,18% (inactive),6.63,–,–
Cc1nn(CC#N)c(=O)n1-c1ccccc1,–,5.19,inactive,–
N#CC[C@H](Cc1ccccc1)N1CC[C@@H](NC(=O)OCc2ccccc2)CCC1=O,-12.3% (inactive),8.98,–,–
COc1cc(OC)c(NC(=O)C(=O)CC(=O)c2ccc(C)cc2C)cc1Cl,-15.5% (inactive),-12.6,–,–
Cc1onc(-c2ccccc2Cl)c1C(=O)N1CCN(C=O)CC1,-12.5% (inactive),–,–,–
Cc1ccc(S(=O)(=O)N(C)/N=C/C=C/c2ccccc2)cc1,-4.88% (inactive),-10.7,–,–
CCC1(C(=O)OC)NC(c2ccco2)C2C(=O)N(c3ccccc3)C(=O)C21 (stereo not given),3.55% (inactive),5.03,–,–
CS(=O)(=O)N1CCN(c2ccc(C(=O)N3CCOCC3)cc2[N+](=O)[O-])CC1,0.674% (inactive),10.2,–,–
CC(=O)Nc1ccc(NC(=O)C(C)OC(=O)CCC(=O)c2ccc(F)cc2)cc1 (stereo not given),2.38% (inactive),8.99,–,–
CCSc1nc2ccccc2n1CCC(=O)O,–,–,inactive,–
Cc1ccc(N=c2sc(C)c(C)n2C)cc1,24.7% (inactive),-18.9,–,–
O=C(NC1=NCCS1)c1ccccc1Cl,–,-14.3,inactive,–
S=C1NCCOCCOCCOCCOCCN1,–,20.5,–,13 µM (active)
COc1ccc(S(=O)(=O)NCC2CCCO2)cc1C(=O)O (stereo not given),-1.07% (inactive),10.7,–,–
COc1ccc(C2CC(c3ccccc3)=NN2C(=O)CSc2ncccn2)cc1 (stereo not given),–,-10.6,–,18.4 µM (active)
O=C(Nc1ccccc1)c1ccc(NCCc2ccccc2)c([N+](=O)[O-])c1,–,-13.2,inactive,–
O=c1cc(CO)oc(C(Nc2ccccn2)c2ccccc2Cl)c1O (stereo not given),-1.26% (inactive),-7.74,–,–
